Activity calls are given as the source filed them.
Assay: S. cerevisiae growth modulation with rapamycin, primary screen, strain BY4716, OD600, 96 h (AID 1091); also: test concentration not given here
Conditions: higher = more signal, called active from +8 up or from −8 down

Compound | z-score
COC(=O)[C@@]1(Cc2ccc(OC)cc2)[C@H]2c3cc(C(=O)N(C)C)n(Cc4cc(C)n(C)n4)c3C[C@H]2CN1C(=O)c1ccccc1 | 0.562 (inactive)
O=C(NCc1ccccc1)[C@]1(Cc2ccccc2)N=C(c2ccc(OCCCO)cc2)O[C@@H]1c1ccccc1 | 18.9 (active)
[N-]=[N+]=NCc1ccccc1[C@H]1OC(c2ccc(OCCCO)cc2)=N[C@@]1(Cc1ccccc1N=[N+]=[N-])C(=O)N1CCCCC1 | 2.23 (inactive)
COCCOC(=O)N1C(=O)[C@@]2(c3ccccc31)[C@H](c1ccc(OCCO)cc1)N1[C@H](c3ccccc3)[C@H](c3ccccc3)OC(=O)[C@H]1[C@@H]2C(=O)NC[C@H](O)c1ccccc1 | 6.77 (inactive)
COc1ccc(C(=O)Nc2ccc3c(c2)[C@]2(O[C@@H](CCO)[C@H]([Si](C)(C)c4ccc(OC)cc4)[C@H]2C)C(=O)N3Cc2ccccc2)cc1 | 3.8 (inactive)
CN(C)C(=O)[C@]1(Cc2ccccc2N=[N+]=[N-])N=C(c2ccc(OCCCO)cc2)O[C@@H]1c1ccccc1CN=[N+]=[N-] | 0.545 (inactive)
COCCOC(=O)N1C(=O)[C@@]2(c3cc(C#Cc4ccc(OC)cc4)ccc31)[C@H](C(=O)N1CCc3cc(OC)c(OC)cc3C1)[C@H]1C(=O)O[C@H](c3ccccc3)[C@H](c3ccccc3)N1[C@@H]2c1ccc(O)cc1 | 2.29 (inactive)
COc1ccc(C#Cc2ccc3c(c2)[C@]2(C(=O)N3)[C@H](C(N)=O)[C@H]3C(=O)O[C@H](c4ccccc4)[C@H](c4ccccc4)N3[C@@H]2c2ccc(O)cc2)cc1 | 2.28 (inactive)

From PubChem BioAssay
